# PubChem BioAssay
# Activity calls are given as the source filed them.
# What was measured:
# [1] = binders of probe aFSTL3 on microarray, primary screen, stem cell growth factor project, biochemical, small-molecule microarray, fluorescence 635/667 (AID 1064); details: higher = more signal;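 also: measures binding of the biotinylated anti-FSTL3 antibody to printed compounds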
# [2] = binders from COS7 lysate, DM2A8 probe, primary screen, torsin A project, cell lysate, small-molecule microarray, fluorescence 635/667 (AID 1065); details: higher = more signal, COS7 lysate expressing mutant human TOR1A
# [3] = binders of probe aFGF2 on microarray, primary screen, stem cell growth factor project, biochemical, small-molecule microarray, fluorescence 635/667 (AID 1067); details: higher = more signal;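 also: measures binding of biotinylated aFGF2 protein to printed compounds on slides; z-score merges feature fluorescence and signal-to-noise across triplicate slides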
# [4] = binders of probe aFGF10 on microarray, primary screen, stem cell growth factor project, biochemical, small-molecule microarray, fluorescence 635/667 (AID 1071); details: higher = more signal;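 also: score merges 667 nm spot intensity and signal to noise from triplicate slides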
# [5] = target: Neurogenic locus notch homolog protein 2 (Homo sapiens) (UniProt Q04721); assay: Notch2 binders on small-molecule microarrays, primary screen, biochemical, small-molecule microarray, 635 nm fluorescence, stem cell growth factors (AID 1073); details: Notch2 binding, higher = more signal
# Chain of Neurogenic locus notch homolog protein 2 (Homo sapiens) (Q04721 whole entry, looked up, canonical isoform): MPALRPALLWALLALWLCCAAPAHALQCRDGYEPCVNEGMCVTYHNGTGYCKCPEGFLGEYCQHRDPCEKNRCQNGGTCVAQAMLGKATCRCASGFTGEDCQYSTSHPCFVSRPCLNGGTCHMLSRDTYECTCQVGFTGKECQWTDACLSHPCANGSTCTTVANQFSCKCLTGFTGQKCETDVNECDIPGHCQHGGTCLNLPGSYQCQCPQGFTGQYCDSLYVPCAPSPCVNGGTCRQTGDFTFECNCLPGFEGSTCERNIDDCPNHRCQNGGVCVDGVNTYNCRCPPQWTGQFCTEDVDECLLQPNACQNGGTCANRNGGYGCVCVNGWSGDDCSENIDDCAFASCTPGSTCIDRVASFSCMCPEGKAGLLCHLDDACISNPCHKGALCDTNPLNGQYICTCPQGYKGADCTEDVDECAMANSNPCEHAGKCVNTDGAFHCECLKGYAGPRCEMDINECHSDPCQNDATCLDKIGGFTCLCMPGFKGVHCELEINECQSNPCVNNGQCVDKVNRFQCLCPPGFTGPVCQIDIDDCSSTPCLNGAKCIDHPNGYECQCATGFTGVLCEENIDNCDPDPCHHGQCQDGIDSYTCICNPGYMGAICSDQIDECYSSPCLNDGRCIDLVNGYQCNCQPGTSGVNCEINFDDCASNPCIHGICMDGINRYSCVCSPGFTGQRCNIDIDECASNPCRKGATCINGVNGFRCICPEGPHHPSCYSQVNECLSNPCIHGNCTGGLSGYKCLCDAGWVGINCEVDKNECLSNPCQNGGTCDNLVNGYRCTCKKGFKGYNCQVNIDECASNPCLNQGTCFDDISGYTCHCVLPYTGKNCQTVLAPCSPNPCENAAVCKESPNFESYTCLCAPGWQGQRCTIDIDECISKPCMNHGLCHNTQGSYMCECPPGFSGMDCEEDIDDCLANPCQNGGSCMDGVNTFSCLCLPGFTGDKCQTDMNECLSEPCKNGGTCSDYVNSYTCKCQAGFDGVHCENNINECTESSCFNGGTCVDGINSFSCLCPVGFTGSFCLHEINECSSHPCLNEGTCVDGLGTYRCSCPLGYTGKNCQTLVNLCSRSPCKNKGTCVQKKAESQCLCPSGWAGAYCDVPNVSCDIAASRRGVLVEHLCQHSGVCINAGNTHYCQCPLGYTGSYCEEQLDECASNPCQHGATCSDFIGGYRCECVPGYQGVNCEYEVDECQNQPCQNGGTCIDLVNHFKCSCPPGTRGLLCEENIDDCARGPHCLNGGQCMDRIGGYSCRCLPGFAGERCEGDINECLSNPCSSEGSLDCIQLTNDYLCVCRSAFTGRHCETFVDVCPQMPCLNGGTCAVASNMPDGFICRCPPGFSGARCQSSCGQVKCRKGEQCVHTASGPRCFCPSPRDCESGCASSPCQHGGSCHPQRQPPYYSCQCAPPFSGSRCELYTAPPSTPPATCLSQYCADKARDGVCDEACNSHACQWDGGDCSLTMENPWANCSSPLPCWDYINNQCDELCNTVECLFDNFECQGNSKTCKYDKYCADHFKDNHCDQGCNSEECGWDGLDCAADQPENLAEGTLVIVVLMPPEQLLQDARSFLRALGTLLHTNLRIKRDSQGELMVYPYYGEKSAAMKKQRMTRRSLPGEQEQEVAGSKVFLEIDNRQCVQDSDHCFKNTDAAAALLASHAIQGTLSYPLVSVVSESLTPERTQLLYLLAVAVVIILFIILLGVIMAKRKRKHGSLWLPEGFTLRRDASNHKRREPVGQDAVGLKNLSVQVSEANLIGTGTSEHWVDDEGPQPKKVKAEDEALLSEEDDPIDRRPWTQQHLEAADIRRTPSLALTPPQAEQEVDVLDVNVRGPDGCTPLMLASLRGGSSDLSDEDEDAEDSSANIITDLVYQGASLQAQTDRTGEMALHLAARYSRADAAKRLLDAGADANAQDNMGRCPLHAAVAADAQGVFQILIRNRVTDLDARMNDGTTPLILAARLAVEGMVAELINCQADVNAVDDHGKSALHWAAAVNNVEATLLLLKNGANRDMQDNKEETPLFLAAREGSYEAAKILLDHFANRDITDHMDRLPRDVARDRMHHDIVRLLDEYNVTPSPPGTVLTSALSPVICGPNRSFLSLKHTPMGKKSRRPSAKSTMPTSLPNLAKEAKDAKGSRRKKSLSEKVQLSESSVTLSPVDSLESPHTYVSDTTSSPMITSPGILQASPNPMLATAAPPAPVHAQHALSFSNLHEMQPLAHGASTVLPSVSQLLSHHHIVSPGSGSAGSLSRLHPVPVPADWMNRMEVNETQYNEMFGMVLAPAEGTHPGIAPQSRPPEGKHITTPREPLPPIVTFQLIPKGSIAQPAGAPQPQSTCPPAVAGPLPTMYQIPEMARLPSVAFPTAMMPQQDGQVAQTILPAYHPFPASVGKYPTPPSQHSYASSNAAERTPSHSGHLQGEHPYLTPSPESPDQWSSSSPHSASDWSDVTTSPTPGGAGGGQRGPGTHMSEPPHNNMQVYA
# [6] = target: Pro-neuregulin-1, membrane-bound isoform (Homo sapiens) (UniProt Q02297); assay: NRG1 binders on small-molecule microarrays, primary screen, psychiatric disease protein project, biochemical, small-molecule microarray, fluorescence 635/667 (AID 1075); details: NRG1 binding, 635 nm fluorescence, higher = more signal;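 also: score combines 667 nm spot fluorescence with signal to noise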
# Chain of Pro-neuregulin-1, membrane-bound isoform (Homo sapiens) (Q02297 whole entry, looked up, the tested form may be a part, canonical isoform): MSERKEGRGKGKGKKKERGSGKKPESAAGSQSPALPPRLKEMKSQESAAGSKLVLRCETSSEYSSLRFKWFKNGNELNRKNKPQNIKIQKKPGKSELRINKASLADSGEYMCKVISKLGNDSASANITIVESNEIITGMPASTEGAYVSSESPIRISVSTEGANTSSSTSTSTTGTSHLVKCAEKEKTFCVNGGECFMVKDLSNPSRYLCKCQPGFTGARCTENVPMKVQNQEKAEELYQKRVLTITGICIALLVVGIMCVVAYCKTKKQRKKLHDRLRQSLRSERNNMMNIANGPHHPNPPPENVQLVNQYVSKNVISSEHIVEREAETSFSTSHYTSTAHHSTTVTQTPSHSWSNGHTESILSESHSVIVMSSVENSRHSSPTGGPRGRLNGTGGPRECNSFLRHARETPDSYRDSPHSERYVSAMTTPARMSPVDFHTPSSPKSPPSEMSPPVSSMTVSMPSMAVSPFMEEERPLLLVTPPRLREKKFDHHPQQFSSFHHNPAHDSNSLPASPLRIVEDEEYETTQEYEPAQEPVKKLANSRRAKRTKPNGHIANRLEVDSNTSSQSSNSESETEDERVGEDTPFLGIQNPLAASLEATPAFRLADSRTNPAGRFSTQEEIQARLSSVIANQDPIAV
# [7] = system: Neuregulin-1 EGF-like domain; assay: binders of neuregulin-1 EGF-like domain, primary screen, biochemical, small-molecule microarray, 635 nm fluorescence (AID 1081); details: small-molecule microarray binding, higher = more signal;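 also: binding of the protein to compounds printed on small-molecule microarray slides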
# [8] = FRG1 promoter luciferase signal modulators, primary screen, FRG1 inhibition for FSHD, cell-based, C2C12 myotubes, firefly/Renilla luciferase, luminescence (AID 1084); details: higher = more signal, called active from +8 up or from −8 down
# [9] = binders of probe aFST on microarray, primary screen, stem cell growth factor project, biochemical, small-molecule microarray, fluorescence 635/667 (AID 1086); details: higher = more signal;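 also: score merges 667 nm fluorescence with signal-to-noise of each printed compound spot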
# [10] = binders of probe aHhip on microarray, primary screen, stem cell growth factor project, biochemical, small-molecule microarray, fluorescence 635/667 (AID 1087); details: higher = more signal;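 also: score merges spot fluorescence at 667nm with spot signal to noise ratio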
SMILES,composite z-score [1],composite z-score [2],composite z-score [3],composite z-score [4],composite z-score [5],composite z-score [6],composite z-score [7],z-score [8],composite z-score [9],composite z-score [10]
COc1cccc(OC)c1C(=O)O[C@H]1[C@@H]2OC(=O)[C@H](Cc3cccc(Br)c3)C/C=C/C[C@@H](Cc3cccc(Br)c3)C(=O)O[C@H]2[C@@H](OC)O[C@@H]1CO,0.0113,0.94,-0.0262,0.205,0.194,1.28,0.945,-0.199 (inactive),0.401,0.101
C=CCOC(=O)[C@H]1[C@@H]2C(=O)O[C@@H](c3ccccc3)[C@@H](c3ccccc3)N2[C@@H](c2ccc(OCCOC(=O)[C@H]3C[C@H]4C(=O)NCC(=O)N4[C@H]3c3ccc(O)cc3)cc2)[C@]12C(=O)Nc1ccc(I)cc12,-0.309,1.03,-0.0867,0.202,0.636,0.346,0.869,-1.35 (inactive),0.392,0.064
CN(C)C(=O)[C@@]1(CCS(=O)(=O)c2ccccc2)N=C(c2ccc(OCCCO)cc2)O[C@H]1c1ccccc1N=[N+]=[N-],-0.35,0.259,0.167,0.792,1.32,1.55,0.551,0.401 (inactive),1.49,-0.0994
CCCCCN1CC=CC23O[C@@H]4C=CCOC(=O)[C@@H]4[C@H]2C(=O)N(CCCCCO)[C@@H]3C1=O (stereo not given in full),0.346,1.8,-0.113,-1.11,-1.26,-0.48,1.29,0.391 (inactive),-0.883,-0.261
C=C(COC)/C(=C/C[C@H](OC(=O)c1ccncc1)c1ccc(OCCO)cc1)c1cc(C(=O)OC)ccc1OC,-0.139,-0.0024,0.0436,1.08,0.0841,0.358,1.03,-0.992 (inactive),1.42,0.113
C=CCN1C(=O)[C@]2(O[C@H](CCO)[C@@H]([Si](C)(C)c3ccc(OC)cc3)[C@@H]2C)c2ccccc21,-0.277,-0.313,-0.144,-0.314,-0.599,0.174,0.122,-3.89 (inactive),-0.488,-0.0933
C[C@H]1C2[C@H](Cc3ccccc3)NC(=O)[C@]23C(=O)NCC(=O)N2CCC[C@H]2C(=O)NC/C=C\C/C=C/C3[C@@H]2O[C@]12C (stereo not given in full),-0.376,0.171,-0.087,0.557,0.726,-0.139,-0.0828,0.276 (inactive),-0.274,0.123
CO[C@H]1O[C@H](CO)[C@@H](OC(=O)Nc2ccccc2)[C@@H]2OC(=O)[C@H](Cc3ccccc3)C/C=C/C[C@@H](Cc3ccccc3)C(=O)O[C@@H]12,0.146,0.779,0.0732,0.775,1.48,1.14,1.04,-1.64 (inactive),0.654,-0.0296
[N-]=[N+]=NCc1ccccc1C[C@]1(C(=O)O)COC(c2ccc(OCCCO)cc2)=N1,0.895,-0.167,-0.0213,-0.461,-0.664,1.57,0.0238,0.277 (inactive),0.0273,0.2
C[N+](C)(C)CCCC[C@@H]1NC(=O)[C@H]2C[C@@H](C(=O)NCCCCCNC(=O)CS)[C@@H](c3ccc(O)cc3)N2C1=O,-0.257,-0.0727,-0.118,0.198,0.363,1.55,0.745,-1.04 (inactive),0.104,0.0623
COCCOC(=O)N1C(=O)[C@@]2(c3cc(C#CCCO)ccc31)[C@H](c1ccccc1OCCO)N1[C@H](c3ccccc3)[C@H](c3ccccc3)OC(=O)[C@H]1[C@@H]2C(=O)N1CCc2cc(OC)c(OC)cc2C1,0.071,0.827,0.022,1.04,1.04,1.21,1.17,-1.4 (inactive),0.505,0.0373
Cc1c(NC(=O)/C(C#N)=C/c2ccc(Cl)cc2)c(=O)n(-c2ccccc2)n1C,-0.268,-0.113,-0.0909,0.589,0.746,0.942,1.2,-0.131 (inactive),0.52,0.0623
COCCOC(=O)N1C(=O)[C@@]2(c3cc(C#CCC(C(=O)OC)C(=O)OC)ccc31)[C@H](c1ccc(OCCO)cc1)N1[C@H](c3ccccc3)[C@H](c3ccccc3)OC(=O)[C@H]1[C@@H]2C(=O)N1CCCCCCC1,3.74,1.64,0.671,0.304,1.37,0.812,1.3,0.562 (inactive),3.32,3.43
CCCCC=C[C@@H](NC(=O)c1ccc(C(F)(F)F)cc1)c1ccccc1,0.385,0.0374,-0.0583,-0.0239,-0.955,0.297,-0.444,1.02 (inactive),-0.392,0.449
Cc1ccc(S[C@]2(C(=O)NCC(F)(F)F)CC(=O)N(C3CCCCC3)[C@@H]2c2ccc(CO)cc2)cc1,0.169,0.148,-0.129,0.116,-0.426,1.66,0.631,-2.21 (inactive),0.387,-0.271
CC(C)(C)N1CC=CC23O[C@@H]4/C=C\CCCOC(=O)C4[C@H]2C(=O)N(CCCCCCO)[C@@H]3C1=O (stereo not given in full),0.509,-0.342,-0.208,-0.056,-1.12,1.1,0.781,-1.09 (inactive),-0.392,-0.0618
C#CCN([C@H](/C=C/C1CC1)[C@@H](O)Cc1ccccc1)[C@@H](Cc1ccccc1)C(=O)OC,0.262,-0.134,-0.121,-0.363,-0.807,-0.458,-0.706,-1.67 (inactive),-0.0804,-0.123
C=CCC(OC(C)=O)[C@@H]1[C@@H](N(Cc2ccc(-c3cccc(C(F)(F)F)c3)o2)C(=O)Cc2ccc(F)cc2)c2cc(OCCCO)ccc2N1C(=O)c1ccc2ccccc2n1 (stereo not given in full),-0.019,0.193,-0.106,-0.321,-0.848,-0.114,-0.533,0.01 (inactive),0.0974,0.235
Cc1ccc(S[C@]2(C(=O)NC3CC3)CC(=O)N(Cc3cc(C(F)(F)F)cc(C(F)(F)F)c3)[C@@H]2c2ccc(CO)cc2I)cc1,0.385,1.11,0.21,0.0945,-0.262,0.212,1.27,0.528 (inactive),0.457,-0.494
CO[C@H]1O[C@H](CO)[C@@H](OC(=O)Nc2ccc(C(F)(F)F)cc2)[C@H](OC(=O)Nc2ccccc2-c2ccccc2)[C@H]1OC(=O)Nc1ccccc1-c1ccccc1,-0.288,1.16,0.0276,0.988,1.04,0.802,1.36,2.53 (inactive),0.997,-0.0645
COCCOC(=O)N1C(=O)[C@@]2(c3cc(C#CCCO)ccc31)[C@H](C(=O)N1CCN(c3ncccn3)CC1)[C@H]1C(=O)O[C@H](c3ccccc3)[C@H](c3ccccc3)N1[C@@H]2c1ccc(O)cc1,-0.782,0.219,0.0243,0.534,0.376,0.926,1.24,-1.3 (inactive),-0.3,-0.367
COc1ccc(NN2C(C(O)c3ccc(OC)cc3)C=CC3C(=O)N(C4CCCCC4)C(=O)C32)cc1 (stereo not given),-0.147,0.191,-0.0131,0.467,1.18,1.29,0.978,1.55 (inactive),0.775,-0.16
COC(=O)[C@@]1(Cc2ccccc2CN=[N+]=[N-])COC(c2ccc(OCCCO)cc2)=N1,1.28,-1.34,-0.245,-0.565,-1.79,0.305,0.62,-0.988 (inactive),-0.575,-0.137
C[C@@H](OCc1ccccc1)C1NC(=O)[C@@]23C(=O)N[C@@H](Cc4ccccc4)C2[C@H](C)[C@@]2(C)O[C@H]2C3/C=C/C/C=C\CNC(=O)[C@H](Cc2ccccc2)NC1=O (stereo not given in full),-0.497,-0.0147,-0.199,0.709,-0.284,-0.239,0.438,3.33 (inactive),-0.128,0.103
O=C1N(CCS(=O)(=O)c2ccccc2)c2ccccc2[C@@H]2OC(c3ccc(OCCCO)cc3)=N[C@]12CCS(=O)(=O)c1ccccc1,0.359,0.145,0.0069,0.291,1.44,0.195,1.28,-3.3 (inactive),0.855,0.0053
CC(=O)n1cc(C(O)C2C=CC3C(=O)N(c4ccccc4)C(=O)C3N2Nc2ccccc2F)c2ccccc21 (stereo not given),-0.146,0.25,-0.0757,-0.274,0.021,1.69,1.02,0.625 (inactive),-0.346,0.0505
CN1C(=O)[C@]2(CCC(=O)OC(C)(C)C)N=C(c3ccc(OCCCO)cc3)O[C@@H]2c2ccccc21,0.229,0.326,0.0458,0.182,0.428,1.8,1.35,0.518 (inactive),0.898,0.21
CC(C)C[C@H]1NC(=O)[C@@]23C(=O)N[C@@H](Cc4ccccc4)C2[C@H](C)[C@@]2(C)O[C@H]2C3/C=C/C/C=C\CNC(=O)[C@@H]2CCCN2C1=O (stereo not given in full),-0.504,-0.39,-0.078,0.774,0.303,0.912,0.665,0.31 (inactive),0.52,-0.0645
CN1C(=O)C2C(C1=O)C1C=C(c3ccc(CO)cc3)C2C(c2cccs2)N1C (stereo not given),0.085,0.429,-0.0578,0.0934,-0.0125,0.885,1.04,1.63 (inactive),-0.075,-0.137
